# Measurements taken from PubChem BioAssay (NCATS).
# Results filed as inconclusive are left out. Unmarked numbers belong to inactive results. Activity calls are given as the source filed them. Calls follow the shape of the dose curve; as a rule, active = well fitted inhibition curve with a large enough effect; inconclusive = small, poorly fitted or top-dose-only effect; inactive = flat fitted curve, though single readings scatter.
# System: Zika virus NS2B-NS3 protease
# Assay: Primary screen GU AMC qHTS for Zika virus inhibitors (AID 1347154); also: nearly all actives have a fitted effect of over 70% in size;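 as to activity change, negative = inhibition: 0% = no-inhibitor control and -100% = no-enzyme control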
# Settings: Zika NS2B-NS3 unlinked protease, AMC fluorogenic substrate; series mostly up to 54.1 µM; activity change, negative = inhibition: at the top concentration
# Method in brief: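 Unlinked Zika NS2B hydrophilic domain–NS3 protease complex at 25 nM in 10 mM Tris-HCl pH 8.0, 0.01% Tween 20, with an AMC peptide substrate. Fluorescence change (340/450 nm) over 15 min at room temperature, normalized to controls, fitted to 4-parameter Hill.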
# Potency is read from the fitted curve at half-maximal effect.
SMILES,"activity change, negative = inhibition",Potency
CCNC(=O)CC1N=C(c2ccc(Cl)cc2)c2cc(OC)ccc2-n2c(C)nnc21 (centres undefined),5.01%,–
CCc1c(C(=O)C(N)=O)c2c(OCC(=O)O)cccc2n1Cc1ccccc1,2.78%,–
C[C@@H]1[C@H](O)[C@@H](C)C=CC=CCCC=CC=CC=CC=C[C@H](O[C@H]2O[C@@H](C)[C@H](O)[C@@H](N)[C@@H]2O)CC2O[C@](O)(C[C@@H](O)[C@H](O)CC[C@@H](O)C[C@@H](O)C[C@@H](O)CC(=O)O[C@H]1C)C[C@H](O)[C@H]2C(=O)O,23.9%,–
CCCC[N+]1(C)[C@H]2CC(OC(=O)[C@H](CO)c3ccccc3)C[C@H]1[C@H]1O[C@H]12 (some centres undefined),-4.57%,–
CC(C)(C)NC[C@H](O)c1ccc(O)cc1Cl,-4.85%,–
CC1(N2CCC(n3c([C@@H]4CCCNC4)nc4ccccc43)CC2)CCCCCCC1,4.16%,–
C[C@](O)(COc1ccc(C#N)cc1)C(=O)Nc1ccc(C#N)c(C(F)(F)F)c1,-6.15%,–
O=S(=O)(O)C(F)(F)C(F)(F)C(F)(F)C(F)(F)C(F)(F)C(F)(F)C(F)(F)C(F)(F)F,–,11.2 µM (active)
COCC1(CO)C(=O)C2CCN1CC2 (centres undefined),7.13%,–
O=C(O)CNC(=O)c1c(O)c2ccccc2n(Cc2ccccc2)c1=O,-6.24%,–
CCOC(=O)Nc1ccc(NCc2ccc(F)cc2)cc1N,8.79%,–
CC(N[C@H]1C[C@H]1c1ccccc1)c1ccc2c(c1)OCCO2 (some centres undefined),2.93%,–
CC(C)N(CCNC(=O)CN1CCCC1=O)C(C)C,-11.6%,–
O=S(=O)(O)C(F)(F)C(F)(F)C(F)(F)C(F)(F)F,1.57% [at 104 µM],–
O=C1C=CC[C@@H]2[C@H]3CCCN4CCC[C@@H](CN12)[C@@H]34,7.26%,–
O=C(O)COc1ccccc1,-0.332%,–
CCNC(=O)C[C@@H]1N=C(c2ccc(Cl)cc2)c2cc(OC)ccc2-n2c(C)nnc21,-7.67%,–

SMILES,"activity change, negative = inhibition",Potency
CN1CCN(c2ccc([N+](=O)[O-])c3no[n+]([O-])c23)CC1,1.16%,–
CN[C@@H]1Cc2cccc3[nH]c(=O)n(c23)C1,14.7%,–
Fc1cc(Br)ccc1CBr,0.795%,–
CCN(CC)C(=O)c1ccc(C2=CC3(CCNCC3)Oc3cccc(O)c32)cc1,14.4%,–
CC(C)[C@H]1C(=O)N[C@H](CO)Cc2c[nH]c3cccc(c23)N1C,0.236%,–
O=[N+]([O-])/N=C1\NCCN1Cc1ccc(Cl)nc1,-6.44%,–
CC(C)(C)[C@]1(O)C[C@@H]2OC(=O)C[C@@]23C(=O)O[C@@H]2OC(=O)[C@H](O)C213 (some centres undefined),24.8%,–
O=C(NCC1CCOCC1)c1cnc(Nc2ccc(Cl)cc2Cl)nc1C(F)(F)F,16.5%,–
CCN1CCN(C(=O)Cc2ccc(Nc3ncc(F)c(Nc4ccc(C(=O)Nc5ccccc5Cl)cc4)n3)cc2)CC1,-6.17%,–
O=S(=O)(F)Cc1ccccc1,10.1%,–
COc1ccc(N(C(=O)Oc2c(C)cccc2C)c2ccnc(Nc3ccc(N4CCN(C)CC4)cc3)n2)c(OC)c1,-1.31%,–
COC(C)(C)CCCC(C)C/C=C/C(C)=C/C(=O)OC(C)C (centres undefined),-0.976%,–
COC1=C[C@@H]2[C@@H]3Cc4ccc(OC)c(O)c4[C@]2(CCN3C)CC1=O,19.4%,–
O=C(N[C@@H](COc1ccc2[nH]c(=O)[nH]c2c1)c1ccccc1)c1cccn(Cc2ccc(F)c(F)c2)c1=O,-4.33%,–
O=C1CCC[C@@H]2[C@H]3CCCN4CCC[C@@H](CN12)[C@@H]34,1.98%,–
CCN1C[C@]2(OC(=O)c3ccccc3NC(C)=O)CC[C@H](OC)[C@@]34[C@H]5CC6[C@@H](OC)C[C@](O)(C(C[C@@H]23)[C@@H]14)[C@@]5(O)[C@@H]6OC,-15.9%,–
CCOC(=O)c1c(C(C#N)=CN)c2ccc(Cl)c(Cl)c2n1C,5.22%,–
